Where a name gives a salt, the structure may show the parent alone.
Columns and labels:
[1] = tested on: E18 rat cortical neuron-glia co-culture; test: fiber score / MBP score (myelination specific beyond OL differentiation) (ratio); higher = more myelination-specific MBP alignment; settings: 1 µM; treatment time: 8 days (DIV5-DIV13)
How it was run: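 Papain-dissociated primary E18 rat cortical co-cultures, plated at 20,000 cells/well on poly-d-lysine/laminin 96-well plates, were exposed to library compounds at 1 or 5 µM in myelination medium between DIV5 and DIV13. Following fixation in 4 % paraformaldehyde, cultures were stained for MBP, Olig2 and DAPI, and four 10X fields per well were analysed in duplicate wells. Values are the ratio of fiber score (continuous MBP fiber length per Olig2+ nucleus) to MBP score (thresholded MBP area × intensity per Olig2+ nucleus).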

[2] = tested on: E18 rat cortical neuron-glia co-culture; test: myelination (MBP fiber length per Olig2+ nucleus), % of 1 µM DAPT response (DMSO = 0) (% of DAPT); higher = more myelination, active = 50 or more; settings: treatment time: 8 days (DIV5-DIV13)
How it was run: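 Myelination, expressed as continuous straight MBP fiber length per Olig2+ nucleus, was normalised to 0.1 % DMSO as 0 and a 1 µM positive control as 100. The cultures were primary E18 rat cortical co-cultures dissociated with papain and plated at 20,000 cells/well on poly-d-lysine/laminin-coated 96-well plates. They received library compounds at 1 or 5 µM in myelination medium between DIV5 and DIV13. Analysis covered four 10X fields per well in duplicate wells after 4 % paraformaldehyde fixation and immunostaining for MBP and Olig2 with DAPI.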

Row | SMILES | fiber score / MBP score [1] | myelination ([2]; 1 µM) | myelination ([2]; 5 µM)
1 | OCCN1CCN(CCCN2c3ccccc3Sc3ccc(Cl)cc32)CC1 [Perphenazine] | 0.338 | -21.7 (inactive) | –
2 | CC(C)c1ccc2c(c1)c(SC(C)(C)C)c(CC(C)(C)C(=O)O)n2Cc1ccc(Cl)cc1 | 1.1 | -5.83 (inactive) | < -35.1 (inactive)
3 | CN(C)CCOc1ccc(/C(=C(/CCCl)c2ccccc2)c2ccccc2)cc1 [Toremifene] | 0.889 | 3.19 (inactive) | –
4 | Cc1cccc(CN2CCN(C(c3ccccc3)c3ccc(Cl)cc3)CC2)c1 (configuration not stated) [Meclizine] | 0.439 | -29.8 (inactive) | < -51.3 (inactive)
5 | CNCCC(Oc1ccc(C(F)(F)F)cc1)c1ccccc1 (configuration not stated) [Fluoxetine hydrochloride] | 0.807 | -1.16 (inactive) | –
